Compounds with a hit are over-represented: about 6.8% of the library has one in this group of screens.
A340 absorber: absorbance at 340 nm. AID 708. 65,000 tested, under 10 active. compound absorbance at 340 nm, fold over control. fold change at 10 µM;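 active means at 10 µM dose, initial 340 nm absorbance at least 2 fold that of control wells; inactive means change under 2 fold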;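 further: initial absorbance extrapolated from kinetic A340 decline of NADH oxidation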
Spn PMK inh: blocks S. pneumoniae phosphomevalonate kinase; purified PMK, PK/LDH-coupled NADH absorbance 340 nm; inhibition, % at 10 µM; 65,000 tested, 0.49% active; AID 539;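 active means top-ranked compounds by inhibition in the single 10 µM screen, taking a fixed number of the strongest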;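 further: 0% = full reaction with DMSO carrier and 100% = background rate without enzyme reaction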
Spn MK inh: S. pneumoniae mevalonate kinase inhibition | purified MK, PK/LDH-coupled NADH absorbance 340 nm | inhibition, % at 10 µM | 65,000 tested, 0.48% active | AID 555;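 active means ranked among the strongest by inhibition in the single 10 µM screen, a fixed top-ranked set picked for dose follow-up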
DPM-DC inhibit: blocks S. pneumoniae diphosphomevalonate decarboxylase. 65,000 tested, 0.49% active. purified DPM-DC, PK/LDH coupled NADH fluorescence. calls only at 10 µM. AID 556;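 active means the 320 compounds with the highest percent inhibition in the single-dose primary screen, excluding strongly autofluorescent ones, cut at about 32% in these data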;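 further: kinetic rate of NADH fluorescence loss reporting ADP formed by the decarboxylase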
Autofluor 339: intrinsic fluorescence of library compounds, ex339/em460 – biochemical, MLSMR library, data from DPM-DC assay, artefact control, profiling panel. fluorescence fold increase at 10 µM. compound autofluorescence, ex339/em460 nm, NADH buffer; active compounds read high; 1 = no-compound wells, NADH background. 65,000 tested, 5.5% active. AID 709;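 active means at 10 µM, mean starting fluorescence two-fold or more over control wells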;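 further: signal is the first read of a kinetic run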
NADH enzymes: inhibitors of enzymes used to reach an NAD/NADH endpoint; IC50, µM (titrated, usually from 10 µM), for the others: at the top dose inhibition; coupled PK/LDH NADH assays, four targets; 65,000 tested, 0.02% active;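 active means single-dose screening hits from any of four coupled enzyme assays that gave an IC50 when retested across doses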;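 further: the DPM-DC format reads NADH fluorescence rather than 340 nm absorbance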
An asterisk follows results filed as active; i = inactive; nt = no result shown; + = active, no number.

SMILES	A340 absorber	Spn PMK inh	Spn MK inh	DPM-DC inhibit	Autofluor 339	NADH enzymes
CCCc1cc(=O)oc2cc3occ(C)c3cc12	1.1	19	9	nt	2.2*	14%
C=CCn1c(SCC(=O)Nc2cc(C)ccc2C)nnc1-c1cnccn1	1.1	6	0	i	1.1	2%
Cc1cc(C)nc(NC2=NC3CCCCC3N2)n1 (centres undefined)	1.1	7	6	i	1.1	4%
CCCCN(C(=O)NC(=O)Nc1ccccc1OC)S(C)(=O)=O	0.99	6	5	i	1.1	4%
COc1ccccc1N=c1oc2cc(O)ccc2cc1C(N)=O	1.1	11	5	i	3.6*	15%
Cc1cccn2c(=O)c3cc(C(=O)N4CCN(c5ccccc5)CC4)n(C)c3nc12	1.1	2	0	nt	5*	1%
O=C(O)c1ccc(NCc2ccc3c(c2)OCO3)cc1	1	12	0	i	1.1	4%
Cc1ccc2c(c1)N(C(=O)CSc1nncn1C)C(C)(C)c1ssc(=S)c1-2	1	13	5	i	1.1	6%
CCOCCOC(=O)C1=C(C)NC2=C(C(=O)CC(c3cccs3)C2)C1c1ccsc1 (centres undefined)	1.1	0	4	nt	2.1*	2%
CCOC(=O)c1ccc(Oc2nc(NC)nc(OC)n2)cc1	1	0	5	i	1.1	1%
O=c1c2ccccc2sn1-c1ccc(S(=O)(=O)N2CCCCC2)cc1	1	10	10	+	1	11%
O=C(O)CSc1cccc2cccnc12	1.1	6	2	nt	2.2*	4%
O=C(O)CCC(NS(=O)(=O)c1ccc(-c2ccccc2)cc1)C(=O)O (centres undefined)	1	8	11	i	1.1	7%
Cc1ccc2cc(CCNC(=O)C(C)C)c(=O)[nH]c2c1	1.1	8	6	i	1.2	5%
CCOc1ccc2nc(NCCNC(=O)CC)c(C#N)cc2c1	1	17	9	nt	3.8*	13%
Cc1nn(-c2nc3ccccc3n2Cc2ccccc2)c2c1C(=O)CC(C)(C)C2	1	3	7	i	1.1	3%
O=C(NCC1CCCO1)C1CCN(S(=O)(=O)N2CCCC2)CC1 (centres undefined)	1	21	0	i	1	7%
COc1ccc(-c2onc3ccc(Cl)cc23)cc1OC	1.1	3	5	i	1.5	3%
CC1(C)Cc2c(sc3nn[nH]c(=O)c23)CO1	1.1	10	11	i	1.1	7%
CCCc1c(CC)c(=N)c2ccccc2n1C	1.1	3	8	nt	3.5*	6%
CC(=O)N1CCC(N2CCN(c3ccccc3F)CC2)CC1	1	36*	32	i	1.1	23%
CCOC(=O)N1CCC(NC(=O)c2cc(C(=O)NCc3cccc(Cl)c3)ccc2CO)CC1	1	20	7	i	1.1	9%
O=C(Nc1cccc2ccccc12)OC1C=CS(=O)(=O)C1 (centres undefined)	1	11	8	i	1.1	8%
O=C(CSc1n[nH]c(-c2ccc(S(=O)(=O)NC3CCCCC3)cc2)n1)N1CCCC1	1.1	14	10	i	3*	16%
COc1cccc(-c2cc(C(=O)Nc3cc(C)n(Cc4ccc(Cl)cc4)n3)no2)c1	0.99	8	1	i	1.1	2%
SMILES	A340 absorber	Spn PMK inh	Spn MK inh	DPM-DC inhibit	Autofluor 339	NADH enzymes
COC(=O)CC(=O)CSc1nc2c(cc1C#N)CCCCC2	1.1	0	0	nt	3.9*	0%
Cc1ccc(NC(=O)C2CCCN(c3ncccn3)C2)cc1F (centres undefined)	1	9	6	i	1.4	7%
CCOC(=O)c1cncc(NC(=O)c2ccccc2)c1	1	16	8	+	0.61	20%
CCOCC(=O)Nc1c(C(=O)Nc2ccccc2OC)oc2ccccc12	1.1	3	0	nt	5.1*	2%
Cc1ccc(Cn2c(SCC(N)=O)nc3c2c(=O)n(C)c(=O)n3C)cc1	0.98	9	6	i	1	2%
Cc1c(C)c2cc(Cl)c(OCc3nn[nH]n3)cc2oc1=O	1.1	9	5	nt	3.8*	7%
COCCn1cc(C(=O)NCc2cccs2)c2c3ccccc3n(C)c2c1=O	1	15	11	i	3.5*	15%
CCOC(=O)C(Cc1ccccc1)C(=O)Nc1nccs1 (centres undefined)	1	1	12	+	1	18%
Cn1c(C(=O)NCc2ccccn2)cc2c(=O)n3ccccc3nc21	1.1	9	3	nt	4.9*	6%
COc1cc(C(=O)Nc2ccc3c(c2)OCCO3)c(-n2cnnn2)cc1OC	1	10	0	i	1	8%
COCCCNC(=O)c1cc2c(-c3ccc(Cl)cc3)nn(C)c2s1	1.1	0	1	nt	2.2*	1%
Cc1[nH]nc2c1C(c1ccc(F)cc1)C1=C(CC(C)(C)CC1=O)N2 (centres undefined)	1.1	12	8	nt	3.1*	5%
S=C(NCC1CCCO1)n1nnc2ccccc21 (centres undefined)	1	2	6	i	1.1	2%
CC(=O)Nc1ccc(NC(=O)c2cc(C)nn2-c2ccccc2)cc1	0.98	1	4	i	1	3%
Nc1ccc2nc3n(c(=O)c2c1)CCC3	1.1	12	6	nt	2.1*	9%
CCC(C)[C@H](NC(=O)N1CCCC1)C(=O)O (some centres undefined)	1	14	10	i	1	13%
O=C(COC(=O)c1cnccn1)Nc1ccc2c(c1)OCO2	0.99	0	6	i	1.1	2%
CSCC[C@@H](C(=O)O)N1Cc2ccccc2C1=O	1	5	35	i	1.1	13%
CC1(C)Cc2c(C#N)c(NCC3CCCO3)nc(-c3ccco3)c2CO1 (centres undefined)	1.1	20	0	nt	2.3*	10%
COc1cc(CCC(=O)N2CCN(S(=O)(=O)c3ccc(C)c(C)c3)CC2)cc(OC)c1OC	0.99	18	0	i	1	6%
COc1ccccc1N(C(=O)c1snc(C(N)=O)c1N)C(C(=O)NC1CCCC1)c1ccco1 (centres undefined)	1	10	6	i	2.9*	15%
CN(C(=O)C1CCCO1)c1nnc(-c2ccncc2)s1 (centres undefined)	0.99	8	4	nt	2.6*	3%
C=CCn1c(N)c(C(=O)OC(C)(C)C)c2nc3ccccc3nc21	0.98	7	8	nt	2.5*	5%
Nc1c(C(=O)NCCN2CCOCC2)c2nc3ccccc3nc2n1-c1ccc2c(c1)OCO2	1	8	14	+	1.6	10%
O=C(NC1CC1)c1cc2c(s1)-c1ccccc1OC2	1.1	1	6	nt	2.1*	4%
Cc1ccccc1NC(=O)Cc1nc(CSc2nnc(C3CCCCC3)n2N)cs1	1	14	0	i	1.1	5%

Source: PubChem BioAssay (SRMLSC)
